This excerpt belongs to a sample that is enriched for hits.
Giardia FBPA inh: qHTS Assay for Inhibitors of Fructose-1,6-bisphosphate Aldolase from Giardia Lamblia; Potency, µM (titrated, usually from 59.6 µM), for the others: top-dose activity, negative = inhibition, usual class: inhibitors; A8B2U2; actives 0.71% (n = 290,000); purified Giardia FBPA; AID 2451, 2010; note: potency is the fitted concentration of half-maximal effect; % is set by controls: 0 for no effect and ±100 for the full control effect; nearly all actives have a fitted effect of over 55% in size
Target sequence (A8B2U2 whole entry, looked up): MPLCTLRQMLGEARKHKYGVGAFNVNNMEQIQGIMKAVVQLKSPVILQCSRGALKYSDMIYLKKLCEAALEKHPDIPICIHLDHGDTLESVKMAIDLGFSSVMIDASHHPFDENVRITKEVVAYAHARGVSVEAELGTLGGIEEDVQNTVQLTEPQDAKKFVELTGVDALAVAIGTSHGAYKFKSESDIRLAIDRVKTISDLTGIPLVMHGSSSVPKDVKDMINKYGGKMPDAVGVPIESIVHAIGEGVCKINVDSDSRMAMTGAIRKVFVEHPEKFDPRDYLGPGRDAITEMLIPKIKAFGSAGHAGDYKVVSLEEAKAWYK
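40 nM FBPA preincubated 10 min at RT with compound (up to 57.5 uM final), then substrate plus GAPDH/TPI/NAD/arsenate coupling and diaphorase/resazurin added. Fluorescence read after 20 min at RT, 525/598 nm.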
Sm TGR inh: qHTS Assay for the Inhibitors of Schistosoma Mansoni Peroxiredoxins | actives 3% (n = 360,000) | purified TGR, DTNB reduction, TNB absorbance 405 nm | Potency, µM (top dose mostly 114 µM), without a hit: at the top dose activity change, negative = inhibition, usual class: inhibitors; note: potency is the fitted concentration of half-maximal effect; % is set by controls: 0 for no effect and ±100 for the full control effect; nearly all actives have a fitted effect of over 60% in size
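Kinetic colorimetric format: TGR-catalysed, NADPH-driven DTNB reduction monitored via TNB absorbance. Enzyme dispensed at 20 nM; compound exposure 15 min at room temperature before reaction start.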
Tb PYK inh: qHTS of Trypanosoma Brucei Inhibitors; Potency, µM (titrated, usually from 76.8 µM), without a hit: top-dose activity, negative = inhibition, most hits filed as inhibitors; pyruvate kinase (Trypanosoma brucei), Q57TT1; TbPYK enzyme, Kinase-Glo Plus ATP luminescence, 45 min; AID 624173, 2012; actives 0.12% (n = 410,000); note: potency is the fitted concentration of half-maximal effect; % is set by controls: 0 for no effect and ±100 for the full control effect; nearly all actives have a fitted effect of over 50% in size
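Luminescence from Kinase-Glo Plus, added after a 45-minute room-temperature reaction, served as the end-point read-out. The enzyme and substrate were preincubated with compound before ADP (130 uM final) initiated turnover. Concentration-effect curves came from normalized qHTS data.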
Cycloheximide cs: Cycloheximide Counterscreen for Small Molecule Inhibitors of Shiga Toxin. AID 2314, 2010. cell reporter, cycloheximide protein synthesis inhibition counterscreen. actives 12% (n = 300,000). max response, %; in the data active = max response mostly above about 13%, no sharp cut-off; inactive = mostly below about 14%; note: read at 38.3 µM for the half of the compounds with a filed dose; 0% is about no effect
LmPK inhibitor: qHTS Assay for Inhibitors of Leishmania Mexicana Pyruvate Kinase (LmPK); actives 0.37% (n = 290,000); Potency, µM (doses to about 57.5 µM), inactives show top-dose activity change, negative = inhibition, actives largely listed as inhibitors; AID 1721, 2009; purified LmPK, Kinase-Glo ATP luminescence, 1 h; Q27686; note: potency is the fitted concentration of half-maximal effect; % is set by controls: 0 for no effect and ±100 for the full control effect
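0.1 nM LmPK, 0.5 mM PEP, 0.1 mM ADP; 50 mM imidazole pH 7.2, 7 mM MgCl2, 50 mM KCl; 1 h RT. Kinase-Glo luminescence readout, normalized to no-enzyme (full inhibition) and uninhibited wells.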
Shiga inhibitor: A qHTS for Small Molecule Inhibitors of Shiga Toxin; Vero cells, Shiga toxin protein synthesis inhibition reporter; inhibition, % at 38.7 µM; actives 9.2% (n = 290,000); in the data active = inhibition mostly above about 28%, no sharp cut-off; inactive = mostly below about 43%; note: 0% is about no effect
Numbers without * were called inactive; u = inconclusive; x = no result given; [ ] = dose if it differs, or a comment. Unless noted, calls come from the whole dose curve; as a rule, active = well fitted curve in the direction sought with a large enough effect; inconclusive = small, poorly fitted or top-dose-only effect, or another doubt; inactive = no such curve, though single readings can be large; an effect the other way counts as inactive or inconclusive.

SMILES	Giardia FBPA inh	Sm TGR inh	Tb PYK inh	Cycloheximide cs	LmPK inhibitor	Shiga inhibitor
O=C(Nc1cccc(C(F)(F)F)c1)c1cccnn1	-3.5%	89.1µM*	0.2%	-1.0	-7.9%	-4.6
CC(C)(C)OC(=O)N[C@@H](Cc1ccccc1)c1nnc(SCC(=O)O)o1	7.6%	5.0%	-7.2%	-3.2	-3.7%	3.4
COCCC1CCCCN1C(=O)c1ccc2nc(Cc3ccccc3F)oc2c1 (configuration not stated)	-10.3%	2.9%	-15.4%	60.6*	-3.0%	96.7*
O=C(c1ccccc1Br)N1CCCC(c2nc(-c3cccs3)no2)C1 (configuration not stated)	5.9%	-8.7%	2.3%	35.9*	-2.5%	113.8*
COc1ccc(OCCCn2c(=O)oc3ccc(C)cc32)cc1	x	8.3%	3.3%	x	x	x
Cn1c2ccccc2c(=O)c2cc(C#Cc3cccc(N)c3)ccc21	x	-0.8%	3.0%	x	x	x
COc1ccc(Cn2c(CCC(=O)NCCC(C)C)nc3ncccc3c2=O)cc1	6.2%	5.3%	-8.4%	-9.7	-1.6%	-0.6
CCN(C(=O)c1cc2cc3ccc(C)cc3nc2o1)c1ccc(OC)cc1	4.6%	3.8%	4.3%	36.2*	1.3%	37.3*
Cc1ccc(NC(=O)N2CCc3ccccc3C2)cc1C	-14.1%	-9.1%	-4.5%	77.8*	-3.5%	151.6*
CC1CCN(S(=O)(=O)c2c[nH]c(=O)[nH]c2=O)CC1	x	2.8%	4.7%	x	x	x
CC1(C)CC(CCNC(=O)CCl)(c2ccccc2)CCO1 (configuration not stated)	-1.2%	44.7µM*	-6.0%	-2.5	2.0%	-11.2
CCOc1ccccc1C(=O)N1CCN(CCc2ccccn2)CC1	x	-4.7%	0.1%	x	x	x
O=C(NCc1ccco1)c1ccccc1-c1nc(-c2ccc(F)cc2)no1	-3.7%	u	-5.6%	12.1	3.4%	19.9
COc1cc(C(C2=C(O)CC(C)(C)CC2=O)C2C(=O)CC(C)(C)CC2=O)cc(OC)c1OC (configuration not stated)	-0.6%	15.8µM*	-24.0%	-5.5	-4.6%	-17.1
Cc1cc(C)n(-c2ccc(C(=O)Nc3sccc3C(N)=O)cc2)n1	-16.8%	14.8%[11.4 µM]	3.2%	34.6*	1.6%	47.1*
CCOC(=O)c1c(C)n(C)c2ccc(O)c(CN3CCC(C)CC3)c12	-27.1%	-25.8%	-7.7%	1.2	3.8%	17.0
CN(C)S(=O)(=O)c1ccc(C(=O)Oc2cc(=O)[nH]c3ccccc23)cc1	11.8%	20µM*	-3.3%	-4.0	-5.5%	-3.8
O=C(CSc1nnc(NC(=O)c2ccc3c(c2)OCO3)s1)NCc1ccco1	-1.1%	6.9%	0.6%	23.2*	-17.8%	34.5
COc1cc(NC(=S)NCc2cccs2)cc(OC)c1	-0.4%	-28.4%	-3.2%	7.5	-6.3%	-1.9
C=C1N[C@]2(C(=O)COC(C)=O)[C@@H](C[C@H]3[C@@H]4CCC5=CC(=O)C=C[C@]5(C)[C@H]4[C@@H](O)C[C@@]32C)O1	x	x	-6.1%	x	x	x
COc1ccc(CNC(=O)C2(C)Cc3c(-c4ccc(N(C)C)cc4)ccnc3O2)cc1OC (configuration not stated)	x	x	-8.1%	x	x	x
O=C(O)C1=CC(c2ccc(Br)cc2)n2ncnc2N1 (configuration not stated)	x	10.7%	-11.7%	x	x	x
Cc1cc(C(=O)NCC(=O)Nc2c(C)cccc2C)c(C)o1	-8.6%	-3.1%	1.3%	10.6	5.5%	-3.7
CN(C)Cc1c(C(=O)N/N=C/C=C/c2ccccc2)nnn1-c1nonc1N	0.6%	8.1%	5.1%	28.6*	-5.9%	-1.3
COc1ccccc1-c1cnc(C(O)c2cc(Cl)cc(Cl)c2)[nH]1 (configuration not stated)	x	x	-0.2%	x	x	x
SMILES	Giardia FBPA inh	Sm TGR inh	Tb PYK inh	Cycloheximide cs	LmPK inhibitor	Shiga inhibitor
CCOC(=O)c1cnc2ccc(C(=O)OC)cc2c1NCCN1CCOCC1	-15.7%	31.6µM*	0.0%	-1.8	-4.2%	-14.3
COc1ccc(NC(=O)c2ccccc2NC(=O)c2ccccc2)cc1	-8.1%	-3.6%	-0.9%	13.1	-5.4%	-3.8
Cc1nc2ccccc2c(=O)n1N	9.1%	-4.3%	-9.2%	-2.4	6.5%	19.6
OCCCCNCc1ccc(OCc2ccccc2)cc1	-5.9%	u	-1.5%	13.6*	-3.5%	34.1
Cc1nn(C)c(C(=O)NNC(=S)NC2CCCCC2)c1Br	4.1%	0.4%	-15.8%	45.2*	11.3%	60.7*
O=C(N/N=C/c1cccc(OC(=O)c2ccco2)c1)c1ccc(F)cc1	-2.3%	0.4%	-5.2%	63.7*	3.0%	25.8*
COCc1nc2cccnc2n1C1CCN(S(=O)(=O)N(C)C)CC1	x	1.3%	1.3%	x	x	x
O=C(O)CCc1nnc2cnc3ccccc3n12	x	1.7%	5.4%	x	x	x
CC(C)n1cc(/C=C2\NC(=O)N(c3cccc(Cl)c3)C2=O)c2ccccc21	-3.1%	-2.2%	-12.1%	8.5	-0.6%	-11.7
COc1ccc(-c2nn(-c3ccccc3)cc2C(=O)Nc2nccs2)cc1	-4.2%	17.7%	-3.3%	-2.5	-2.3%	-12.8
COc1cccc(-c2nc(-c3ccncc3)no2)c1	2.3%	-7.3%	-7.5%	35.2*	-13.3%	121.2*
CC12CCC(C(=O)Nc3nc4ccccc4s3)(OC1=O)C2(C)C (configuration not stated)	-1.1%	x	-2.8%	28.8*	-1.6%	85.4*
CCc1ccccc1NC(=O)Nc1ccc(F)cc1	1.7%	-0.7%	1.2%	14.5*	-17.3%	31.0
CCC1(c2ccc(O)cc2)NC(=O)NC1=O (configuration not stated)	0.4%	x	x	-6.7	x	-11.1
Cc1ccc(Sc2ncnc(N)c2[N+](=O)[O-])cc1	-0.8%	-12.6%	-4.3%	-1.7	-2.2%	-11.4
COc1ccc(-c2ccc(-c3noc(-c4cccc(OC)c4)n3)c(OC)n2)cc1	8.0%	-0.1%	2.2%	-2.1	1.6%	-16.6
CCc1sc(C(=O)NCc2ccco2)cc1Br	-2.3%	u	17.9%	18.7*	1.7%	x
Cc1nn(-c2ccccc2)c(Cl)c1/C=N/NC(=O)c1ccccc1F	-0.9%	13.6%	0.1%	36.9*	5.2%	64.3*
COc1cc(/C=N/NC(=O)c2ccc(F)cc2)ccc1OC(=O)c1ccco1	-1.1%	-10.2%	-0.8%	21.2*	3.2%	51.7
Cc1csc(Nc2ccccc2C(F)(F)F)n1	x	-5.1%	-1.6%	20.7*	-3.0%	38.6
